Growth data for 40 molecules are collected here from PubChem BioAssay (NCI).

The panel holds about 83,000 compounds, 20% with a hit somewhere; the sample as a whole holds those more often.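 Step 1: grow cells in 96-well plates. Step 2: add test compound at a single concentration. Step 3: incubate 48 h. Step 4: record percent growth.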 Values without a mark were called inactive. Calls of active or inactive are those of the source.

This experiment concerns T-47D breast. The experiment can be described thus: NCI-60 one-dose screen, 48 h (100 = growth as untreated, 0 = no growth, -100 = all killed). To be noted: 10 µM. As for the experimental part:
Growth inhibition of the T-47D human tumor cell line is measured as a screen for anti-cancer activity. Cells are grown in 96 well plates and exposed to the test compound for 48 hours. Compounds are tested at a single concentration, which is 10^-5 M for most compounds. The reported endpoint is percent growth (GI% or GIPRCNT), where numbers from 0 - 100% represent growth inhibition, and numbers from -100% - 0 represent cell death. For example, a value of 40 represents 60% growth inhibition. A value of 0 means no net growth occurred over the course of the experiment. A value of -40 indicates 40% of cells at the beginning of the experiment died by the end of the experiment. A value of -100 means all cells are dead at the end of the experiment.
NCI-60 Human Tumor Cell Lines Screen was performed using the standard one-dose NCI protocol, which is described in more detail at https://dtp.cancer.gov/discovery_development/nci-60/default.htm.
Compounds with GIPRCNT values below 10 were considered active. Activity score was based on GIPRCNT using the following formula: […]
Score is 0 for GIPRCNT values of 100 or above, 50 for GIPRCNT values of 0, and 100 for GIPRCNT values of -100.
Consider `O=S(=O)(NCCCNc1nccc(-c2c(-c3ccc(F)cc3)nc3sccn23)n1)c1ccc2ccccc2c1`, for which the growth was 17.4%.
As for `N=c1nc(N)ncn1-c1ccccc1`, the growth is 86.5%.
As to `O=C(Nc1cccc(-n2cc(-c3ccncc3)c(-c3ccc(O)c(Cl)c3)n2)c1)c1ccc(Cl)c(Cl)c1`, the growth was 36%.
As to `C=C(NC(=O)C(=C)NC(=O)c1csc(C2=NC3c4csc(n4)C4NC(=O)c5csc(n5)C(C(C)(O)C(C)O)NC(=O)C5CSC(=N5)/C(=C/C)NC(=O)C(C(C)O)NC(=O)c5csc(n5)C3(CC2)NC(=O)C(C)NC(=O)C(=C)NC(=O)C(=C)NC(=O)C(C(C)C)NC2C=Cc3c(C(C)O)cc(nc3C2O)C(=O)OC4C)n1)C(N)=O` (stereo not given), the growth was -6.42% (active).
To `N#CC1=C(Nc2ccccc2Cl)SC(c2ccccc2O)NC1=O` (stereo not given) belongs 111%.
`CCCCCCCNc1nc(C=O)ncc1-c1ccc(C(F)(F)F)cc1`: the growth is 81.6%.
With `CN(C)c1ccc(-c2cc(-c3cccc(NS(C)(=O)=O)c3)nc(N)c2C#N)cc1`, the growth is 80.4%.
As for `Nc1c(C(=O)Nc2cccc3ccccc23)sc2nc3c(cc12)C(=O)CCC3`, the growth is 47.5%.
To `CC(=O)/C(=C/c1ccccc1)C(=O)CC(C)C` belongs 107%; to `Clc1ccc(-c2cn(-c3ccccc3)c(-c3ccccc3)n2)c(Cl)c1`, -17.6% (active).
The result for `OCC1OC(n2cnc3c(N/N=C\c4ccccn4)ncnc32)C(O)C1O` (stereo not given) reads 25.4%; that for `O=C(CCCCC[P+](c1ccccc1)(c1ccccc1)c1ccccc1)NC(COC(=O)C(Cl)Cl)(COC(=O)C(Cl)Cl)COC(=O)C(Cl)Cl`, 90.8%.
To `COc1ccc(/C=C2/CN(C(=O)c3ccc(C)cc3)C/C(=C\c3ccc(OC)cc3)C2=O)cc1` belongs 69.3%.
As for `COc1cc2nc(Nc3cccc(NC(C)=O)c3)nc(N)c2cc1OC`, the growth is 90.1%.
For `O=[N+]([O-])c1cccc(-c2ncc(-c3ccc(Cl)cc3Cl)[nH]2)c1`, the growth is 79%.
The result for `S=c1[nH]ccn1-c1c(Cl)cccc1Cl` reads 91.2%; that for `O=C(Nc1ccncc1)C(=O)c1cn(S(=O)(=O)c2cccc3ccccc23)c2ccccc12`, 70.9%; that for `COc1cc(-c2nc(Nc3nc4ccccc4s3)[nH]c(=O)c2C#N)cc(OC)c1O`, 102%.
Turning to `Nc1c(C(=O)Nc2ccccc2Cl)sc2nc3c(cc12)C(=O)CCC3`, the growth was 75%.
For the molecule `O=C1/C(=C/c2ccc(Cl)cc2)SC(=Nc2ccc(Cl)cc2)N1Cc1nc2ccccc2[nH]1`, the growth is 78.1%.
`Nc1nc(-c2ccccc2Cl)cc(-c2ccc(Cl)cc2Cl)n1`: the growth is 63.7%.
The result for `O=C(Nc1cccc(-n2cc(-c3ccncc3)c(-c3ccc(O)c(Cl)c3)n2)c1)c1ccc(N2CCOCC2)c(C(F)(F)F)c1` reads 36.4%; that for `Cc1cccc(C)c1NC(=O)c1sc2nc3c(cc2c1N)C(=O)CCC3`, 92.8%; that for `FC(F)(F)c1ccc(-c2cnc(Cl)nc2N2CCC3(CC2)OCCO3)cc1`, 88.8%.
To `CCC(=O)N1C/C(=C/c2ccc(Br)cc2)C(=O)/C(=C/c2ccc(Br)cc2)C1` belongs 13%; to `O=C(Nc1ccc(CO)cc1)c1ccccc1Nc1ccnc(C(F)(F)F)c1`, 86.9%.
Consider `COc1cc(C(=O)N2CCN(c3ccccc3OC)CC2)c(N)cc1OCCCN1CCN(c2ccccc2OC)CC1`, for which the growth was 50.9%.
To `CCCCC/C=C/C(=O)CCc1ccc(O)c(OC)c1` belongs 73.3%; to `O=C(Nc1ccc(CN2CCc3nc4cc(O)c(O)cc4cc32)cc1)c1ccc(Cl)c(Cl)c1`, 88.6%.
The result for `COc1ccc(-c2nn(-c3cccc(NC(=O)Nc4ccccc4)c3)cc2-c2ccncc2)cc1Cl` reads 30.9%; that for `O=C(O)CC(Cl)C(Cl)CC(=O)O` (stereo not given), 99.6%.
For the molecule `Nc1ccn(C2CC(O)C(CO)O2)c(=O)n1` (stereo not given), the growth is 103%.
To `N#Cc1ncc(Br)c(NC2CCCCCC2)n1` belongs 90.8%; to `CCN(CC)CCC(CNc1c(C)cnc2cc(Cl)ccc12)c1ccc(Cl)cc1` (stereo not given), 59.6%; to `COc1ccc(N2C(=O)C3c4[nH]c5ccc(OCc6ccccc6)cc5c4C4CCC(C(C)C)CC4C3C2=O)cc1` (stereo not given), 104%.
The result for `COc1ccc2c(c1)O/C(=C\c1ncc([N+](=O)[O-])n1C)C2=O` reads 76.5%.
To `CCCCCCCCCCCCCC[n+]1ccc(C(N)=O)cc1` belongs 46.9%.
On to `O=C1N=NC2=C1c1c3ccccc3c(O)n1CC2`, for which the growth is 103%.
In the case of `N#Cc1cccc(OCc2nc(N)nc(N)c2-c2ccc(Cl)c(Cl)c2)c1`, the growth was 71.5%.
The result for `CC(=O)O[C@]1(C)CC[C@H]2[C@H](CNCCc3ccc(Cl)cc3)C(=O)O[C@@H]2C2=C(C)C(=O)C[C@H]21` reads 92.3%.
